Screens deposited in PubChem by several laboratories.
UGM FP inh: M. tuberculosis UGM enzyme inhibitors, primary screen, biochemical, fluorescence polarization, single point | 320,000 compounds, 0.06% hits | inhibition, % at 10 µM | purified UGM, fluorescence polarization probe displacement; in the data active = inhibition above about 10%, passing the limit was not always enough
Target sequence (P9WIQ1 whole entry, looked up): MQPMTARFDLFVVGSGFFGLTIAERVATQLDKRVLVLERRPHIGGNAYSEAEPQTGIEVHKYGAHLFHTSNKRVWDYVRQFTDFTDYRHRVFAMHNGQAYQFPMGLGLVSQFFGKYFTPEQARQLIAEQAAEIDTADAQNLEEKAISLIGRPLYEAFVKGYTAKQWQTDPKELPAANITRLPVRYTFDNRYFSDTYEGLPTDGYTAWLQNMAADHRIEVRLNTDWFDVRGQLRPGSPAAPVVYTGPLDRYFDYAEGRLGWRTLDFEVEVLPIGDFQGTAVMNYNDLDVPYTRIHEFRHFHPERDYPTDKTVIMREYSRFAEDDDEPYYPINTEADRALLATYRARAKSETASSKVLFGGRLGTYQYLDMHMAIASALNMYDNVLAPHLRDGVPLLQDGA
GDH-TPI counter: GDH-TPI coupling enzyme inhibitors, primary screen, artefact control for M. tuberculosis FBA inhibitor project, biochemical, absorbance, full deck | GDH-TPI coupled enzyme counterscreen, NADH absorbance | inhibition, % at 4.8 µM | 360,000 compounds, 1.2% hits; in the data active = inhibition above about 30%;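 also: 0% = DMSO wells and 100% = wells lacking the enzyme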
Rv3671c protease: Rv3671c serine protease inhibitors, primary screen, biochemical, fluorescence polarization, M. tuberculosis H37Rv; P9WHR9; inhibition, % at 5.96 µM; 320,000 compounds, 0.048% hits; in the data active = inhibition above about 38%;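 also: extracellular domain of Rv3671c used as enzyme; 0% = enzyme with DMSO and 100% = no enzyme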
FBA Mtb inh: Mtb FBA enzyme inhibitors, primary screen, biochemical, fluorescence, strain H37Rv; purified M. tuberculosis FBA, fluorescence read-out; 360,000 compounds, 2.3% hits; inhibition, % at 1 µM; Fructose-bisphosphate aldolase (Mycobacterium tuberculosis (strain ATCC 25618 / H37Rv)), …; in the data active = inhibition above about 27%;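 also: 0% = vehicle and 100% = reference inhibitor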
RecA splice inh: Mtb RecA intein splicing inhibitors, primary screen, biochemical, fluorescence, HTS. Protein RecA (Mycobacterium tuberculosis (strain ATCC 25618 / H37Rv)), P9WHJ3. cell-free RecA intein splicing. inhibition, % (concentration not given with the values). 290,000 compounds, 0.75% hits; in the data active = inhibition above about 30%;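 also: 0% = vehicle wells and 100% = reference inhibitor control wells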
Vc quorum ag-1: inducers of Vibrio cholerae quorum light production without autoinducers, primary screen, BH1578 luxS cqsA deficient, single point; 350,000 compounds, 0.16% hits; V. cholerae BH1578 lux reporter, luminescence, 6 h; activation, % at 18.7 µM; in the data active = activation mostly above about 9.7%, no sharp cut-off
Vc quorum ag-2: V. cholerae lux activation without autoinducers – BH1578 luxS cqsA deficient, cherry-pick, plate reader, dose response. 620 tested, under 10 active. shares compounds with Vc quorum ag-1. activation, % at 50 µM. V. cholerae BH1578 lux reporter, luminescence, 6 h; call rule not given here
* hit, by the source's call; i = inactive; · = no result shown. Most compounds without a hit are left out; they make up all but 4.1% or so of the library.

SMILES	UGM FP inh	GDH-TPI counter	Rv3671c protease	FBA Mtb inh	RecA splice inh	Vc quorum ag-1	Vc quorum ag-2
CC(OC(=O)c1ccco1)C(=O)NC1CCCC1 (configuration not stated)	3	-4	-11	1	-2	i	·
COc1cc(C2/C(=C(\O)c3ccc4c(c3)OCCO4)C(=O)C(=O)N2Cc2ccco2)ccc1O (configuration not stated)	1	9	-3	6	-6	-4	·
CCOCCCNC(=O)C(NC(=O)CNC(=O)c1ccccc1)c1ccccc1 (configuration not stated)	-3	11	7	-2	-3	28*	0
COc1ccccc1NC(=O)COC(=O)c1ccc2c(c1)OCCO2	3	20	1	-1	·	52*	7
CCOc1ccc(NC(=O)c2sc3nc(N4CCOCC4)c4c(c3c2N)CC(C)(C)OC4)cc1	1	14	9	4	-10	i	·
COc1ccc(C)cc1NC(=O)C/C(C)=N/NC(=O)Cc1cccc2ccccc12	3	1	-25	-5	8	0	·
Cc1csc(NC(=O)Cc2nn(C)c(=O)c3ccccc23)n1	0	-3	2	-2	-1	25*	0
O=C(c1cccc(S(=O)(=O)N2CCc3ccccc32)c1)N1CCOCC1	-1	-1	-6	-1	·	288*	0
COc1ccc2oc(=O)c(C(=O)NCc3ccccc3)cc2c1	3	3	-7	4	-3	-1	·
CC1(C)CC(=O)C(C=Nc2ccc(O)cc2)=C(O)C1	1	14	-1	-3	-6	i	·
O=C(Nc1c(F)c(F)c(F)c(F)c1F)C1CCCCC1	-2	-4	0	-3	0	25	2
C=CCNC(=S)N/N=C/c1ccc(C)c([N+](=O)[O-])c1	-1	20	8	-2	·	i	·
Cc1ccc2cc(C#N)c(N3CCCN(C(=O)C4CCCO4)CC3)nc2c1 (configuration not stated)	-1	4	4	11	-41	·	·
Cc1cccc(-c2noc(-c3ccccc3C(=O)NCC3CCCO3)n2)c1 (configuration not stated)	-2	7	4	5	2	14	-1
Cc1cc(C)n2nc(C(=O)OCC(=O)NNC(=O)c3ccc(Cl)cc3)nc2n1	1	4	5	1	-1	-2	·
Cc1noc(C)c1NC(=O)N(C)C[C@H]1Oc2ccc(NC(=O)c3ccncc3)cc2C(=O)N([C@H](C)CO)C[C@@H]1C	·	-2	0	-2	·	1	·
Cc1ccc(S(=O)(=O)Nc2cccc(-n3cnnn3)c2)cc1	1	-5	-2	-3	4	0	·
CCNC(=O)/C(C#N)=C/c1c(N2CCN(c3cccc(Cl)c3)CC2)nc2c(C)cccn2c1=O	1	15	·	9	-3	i	·
Cc1cccn2c(=O)c(C=NCc3ccco3)c(Nc3ccc(SC(F)F)cc3)nc12	1	1	3	-2	-1	i	·
O=C(NCCc1c[nH]c2ccccc12)OCCCCOC(=O)NCCc1c[nH]c2ccccc12	0	-14	0	1	8	-1	·
O=C1C(=O)N(Cc2ccco2)C(c2cccc(Cl)c2)/C1=C(\O)c1ccc2c(c1)OCCO2 (configuration not stated)	1	5	-2	0	-5	12	0
COc1ccc(Cc2nn[nH]n2)cc1	-1	-5	0	2	-3	7.6*	0
OCCN1CCN(CC(O)COc2ccc(Cl)cc2)CC1 (configuration not stated)	-4	9	-1	-1	1	17*	0
COc1cccc(CN(C)C(=O)CSC(C)C(=O)Nc2cc(C)on2)c1OC (configuration not stated)	-3	2	1	-3	-2	2	0
CC1(C)CC(=O)c2cc(OCC(=O)NCCN3CCCc4ccccc43)ccc2O1	-2	7	6	18	·	-1	·
